Consider five compounds from PubChem BioAssay.

The source made the active and inactive calls.

One assay addresses Albumin (Bos taurus) (UniProt P02769). Nature of the assay: compounds binding labelled BSA control protein – biochemical, small-molecule microarray, Alexa647 label, 635/667 nm fluorescence, artefact control for SMM control protein annotation, profiling panel (AID 1118).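 Further: score merges 667 nm emission intensity and signal-to-noise per printed compound spot.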 Conditions: BSA-A647 binding, fluorescence 635 nm, higher = more signal.
The nature of assay [1]: probe aXIP binding to arrayed compounds – biochemical, NeuroSMM set, 635/667 nm fluorescence, primary screen (AID 1119).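 Further: probe is the protein aXip251-270 applied at 1 µg/mL to compound-printed slides; binding of probe to printed compounds measured as 667 nm fluorescence plus signal to noise.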 Conditions: small-molecule microarray, higher = more signal, called active from +8 up or from −8 down.
Assay [2] is described as follows: probe aNOTCH3 binding on compound microarray – biochemical, small-molecule microarray, 635/667 nm fluorescence, primary screen (AID 1120).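 Further: probe is a biotin-tagged antibody raised against NOTCH3 rather than NOTCH3 protein; score merges spot fluorescence near 667 nm with spot signal to noise.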 Particulars: higher = more signal.
The nature of assay [3]: probe aNOTCH2 binding on compound microarray – biochemical, small-molecule microarray, 635/667 nm fluorescence, primary screen (AID 1121).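 Further: score merges feature fluorescence read at 667 nm with its signal to noise.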 Conditions: higher = more signal.
For assay [4], the target named is Carbonic anhydrase 2 (Homo sapiens) (UniProt P00918). Nature of the assay: compounds binding carbonic anhydrase 2 – biochemical, small-molecule microarray, Alexa647-labelled CAII, profiling panel (AID 1122). Particulars: CAII-A647 binding fluorescence, higher = more signal.
Assay [5] in a line: COS7 lysate on small-molecule microarray, probe aHis, 635 nm (AID 1123).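 Further: z-score combines 667nm fluorescence intensity with signal-to-noise per printed compound spot.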 Particulars: COS7 cell lysate, fluorescence, higher = more signal.
The nature of assay [6]: probe aLAP1 signal on lysate-treated microarray – cell lysate, small-molecule microarray, COS7 lysate, primary screen (AID 1124).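 Further: lysate comes from COS7 cells expressing LAP1 and is applied at 0.3 µg/mL; score merges spot fluorescence near 667 nm with signal-to-noise over triplicate slides.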 Conditions: probe aLAP1, fluorescence, higher = more signal.
Another assay deals with Sam68 (KHDRBS1). Nature of the assay: compounds binding KHDRBS1 protein – biochemical, small-molecule microarray, 635 nm fluorescence, primary screen (AID 1125).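 Further: score merges 667 nm channel intensity with signal to noise over triplicate slides.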 Particulars: higher = more signal.
In assay [7] the test system is Chordin-like protein 2 (CHRDL2). Nature of the assay: compounds binding chordin-like 2 – biochemical, small-molecule microarray, 635 nm fluorescence, primary screen (AID 1126).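 Further: printed compound slides probed with Chrdl2 protein at 4 µg/mL for 1 h at 4 C; score merges 667 nm emission intensity with signal to noise over three replicate slides.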 Particulars: fluorescence 635 nm, higher = more signal.
The target of assay [8] is Concanavalin-A (Canavalia ensiformis) (UniProt P02866). Nature of the assay: compounds binding concanavalin A lectin – biochemical, small-molecule microarray, Alexa647 label, 635 nm, artefact control for SMM control protein annotation, primary screen (AID 1127).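 Further: z combines 667 nm emission intensity with signal-to-noise across three replicate slides.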 Conditions: ConA-A647 binding fluorescence, higher = more signal.
Sequence of Concanavalin-A (Canavalia ensiformis) (P02866 whole entry, looked up): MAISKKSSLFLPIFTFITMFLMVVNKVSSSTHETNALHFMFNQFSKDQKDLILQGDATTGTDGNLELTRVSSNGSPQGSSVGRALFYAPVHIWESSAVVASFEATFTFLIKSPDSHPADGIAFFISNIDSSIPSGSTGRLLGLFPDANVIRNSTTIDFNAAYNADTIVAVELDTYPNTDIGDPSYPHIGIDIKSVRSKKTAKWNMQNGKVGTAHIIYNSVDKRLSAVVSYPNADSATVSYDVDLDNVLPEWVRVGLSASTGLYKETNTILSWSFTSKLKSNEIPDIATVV
A short description of assay [9]: compounds binding Alexa647 anti-His antibody – biochemical, small-molecule microarray, 635 nm fluorescence, artefact control for SMM control protein annotation, primary screen (AID 1128).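 Further: score merges feature fluorescence with signal-to-noise for each printed compound spot.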 Conditions: higher = more signal.
Assay [10] has as its system Human papillomavirus type 1a E7 protein (residues 1-88). Nature of the assay: HPV1a E7 small-molecule binders, primary screen, biochemical, small-molecule microarray, residues 1-88, 635 nm (AID 1129). Particulars: small-molecule microarray binding, fluorescence 635 nm; higher = more signal.
Assay [11] concerns the target Focal adhesion kinase 1 (Homo sapiens) (UniProt Q05397). Nature of the assay: PTK2 protein binding on printed compound slides – biochemical, small-molecule microarray, 635/667 nm fluorescence, BSA, DTT, primary screen (AID 1130).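 Further: composite of spot emission at 667 nm and signal to noise over triplicate slides.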 Particulars: 635 nm fluorescence, higher = more signal.
Assay [12] has as its system Fibrinogen (Alexa647-labelled). Nature of the assay: Alexa647-fibrinogen binding to printed small molecules – biochemical, small-molecule microarray, 635/667 nm fluorescence, artefact control for SMM control-protein annotation, profiling panel (AID 1131).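 Further: z-score merges 667 nm fluorescence with per-spot signal-to-noise over triplicate slides.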 Conditions: fibrinogen-A647 binding fluorescence, higher = more signal.
Assay [13] concerns the target Follistatin (Homo sapiens) (UniProt P19883). Nature of the assay: FST protein binding to printed compounds – biochemical, small-molecule microarray, 635/667 nm fluorescence, primary screen (AID 1132). Conditions: 635 nm fluorescence, higher = more signal.
Assay [14] addresses Fibroblast growth factor 2 (Homo sapiens) (UniProt P09038). Nature of the assay: basic fibroblast growth factor binding to printed compounds – biochemical, small-molecule microarray, 635/667 nm fluorescence, primary screen (AID 1133). Conditions: FGF2, fluorescence 635/667, higher = more signal.
The nature of assay [15]: JC-1 mitochondrial potential readout, lung cancer cells – cell-based, A549, JC-1 fluorescence, basal, 24 h, 100 nL, profiling panel (AID 1138).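 Further: A549 lung adenocarcinoma cells under basal conditions with no added stimulus; test concentration not given here.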 Particulars: higher = more signal.
In another assay the test system is Lefty1. Nature of the assay: Lefty1 protein binding to printed compounds – biochemical, small-molecule microarray, 635/667 nm fluorescence, primary screen (AID 1139). Particulars: fluorescence 635/667, higher = more signal.
Assay [16] has as its system wheat germ agglutinin (Triticum aestivum), Alexa647-labelled. Nature of the assay: Alexa647-WGA lectin binding to printed small molecules – biochemical, small-molecule microarray, 635/667 nm fluorescence, artefact control for SMM control-protein annotation, profiling panel (AID 1140).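 Further: score merges 667 nm feature emission with signal to noise over triplicate slides.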 Particulars: WGA-A647 binding, 635 nm fluorescence, higher = more signal.
The target of assay [17] is Luciferin 4-monooxygenase (Photinus pyralis) (UniProt P08659). Nature of the assay: inhibition of purified Photinus pyralis luciferase – biochemical, luminescence, purified enzyme, 2006 set, primary screen (AID 1141).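 Further: cell-free assay with purified firefly luciferase at 100 ng per well in PBS; test concentration not given here.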 Conditions: purified firefly luciferase, SteadyGlo luminescence, 30 min; higher = more signal, called active from +8 up or from −8 down.
Sequence of Luciferin 4-monooxygenase (Photinus pyralis) (P08659 whole entry, looked up): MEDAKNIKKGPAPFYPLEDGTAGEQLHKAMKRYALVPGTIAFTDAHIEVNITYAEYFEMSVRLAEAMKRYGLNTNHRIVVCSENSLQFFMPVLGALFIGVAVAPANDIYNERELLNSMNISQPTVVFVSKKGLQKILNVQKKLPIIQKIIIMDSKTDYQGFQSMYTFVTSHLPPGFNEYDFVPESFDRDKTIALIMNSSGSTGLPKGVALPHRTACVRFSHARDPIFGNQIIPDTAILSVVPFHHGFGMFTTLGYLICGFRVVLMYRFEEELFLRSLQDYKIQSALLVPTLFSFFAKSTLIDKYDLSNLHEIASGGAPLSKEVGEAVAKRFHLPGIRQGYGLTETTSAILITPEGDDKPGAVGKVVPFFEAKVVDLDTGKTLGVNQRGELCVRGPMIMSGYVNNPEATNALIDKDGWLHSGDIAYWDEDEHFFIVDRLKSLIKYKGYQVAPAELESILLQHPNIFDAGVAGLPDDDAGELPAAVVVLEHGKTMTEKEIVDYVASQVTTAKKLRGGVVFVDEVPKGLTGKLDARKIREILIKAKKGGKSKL

Sequence of Albumin (Bos taurus) (P02769 whole entry, looked up): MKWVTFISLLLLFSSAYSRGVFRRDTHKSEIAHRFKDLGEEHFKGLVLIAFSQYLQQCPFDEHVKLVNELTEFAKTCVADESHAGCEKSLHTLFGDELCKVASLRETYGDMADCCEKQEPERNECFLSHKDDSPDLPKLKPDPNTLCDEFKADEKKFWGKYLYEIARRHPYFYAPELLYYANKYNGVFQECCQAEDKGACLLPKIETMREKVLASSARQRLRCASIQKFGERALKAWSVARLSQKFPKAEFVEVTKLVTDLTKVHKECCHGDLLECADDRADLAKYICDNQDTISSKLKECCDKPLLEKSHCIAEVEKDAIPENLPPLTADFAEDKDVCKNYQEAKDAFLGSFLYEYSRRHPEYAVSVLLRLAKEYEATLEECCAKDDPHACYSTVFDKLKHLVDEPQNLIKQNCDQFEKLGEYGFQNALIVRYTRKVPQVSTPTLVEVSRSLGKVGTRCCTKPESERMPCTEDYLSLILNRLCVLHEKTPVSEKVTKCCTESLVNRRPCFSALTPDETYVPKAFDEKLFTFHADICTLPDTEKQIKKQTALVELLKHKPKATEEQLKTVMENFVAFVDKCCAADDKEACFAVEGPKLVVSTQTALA
Sequence of Focal adhesion kinase 1 (Homo sapiens) (Q05397 whole entry, looked up): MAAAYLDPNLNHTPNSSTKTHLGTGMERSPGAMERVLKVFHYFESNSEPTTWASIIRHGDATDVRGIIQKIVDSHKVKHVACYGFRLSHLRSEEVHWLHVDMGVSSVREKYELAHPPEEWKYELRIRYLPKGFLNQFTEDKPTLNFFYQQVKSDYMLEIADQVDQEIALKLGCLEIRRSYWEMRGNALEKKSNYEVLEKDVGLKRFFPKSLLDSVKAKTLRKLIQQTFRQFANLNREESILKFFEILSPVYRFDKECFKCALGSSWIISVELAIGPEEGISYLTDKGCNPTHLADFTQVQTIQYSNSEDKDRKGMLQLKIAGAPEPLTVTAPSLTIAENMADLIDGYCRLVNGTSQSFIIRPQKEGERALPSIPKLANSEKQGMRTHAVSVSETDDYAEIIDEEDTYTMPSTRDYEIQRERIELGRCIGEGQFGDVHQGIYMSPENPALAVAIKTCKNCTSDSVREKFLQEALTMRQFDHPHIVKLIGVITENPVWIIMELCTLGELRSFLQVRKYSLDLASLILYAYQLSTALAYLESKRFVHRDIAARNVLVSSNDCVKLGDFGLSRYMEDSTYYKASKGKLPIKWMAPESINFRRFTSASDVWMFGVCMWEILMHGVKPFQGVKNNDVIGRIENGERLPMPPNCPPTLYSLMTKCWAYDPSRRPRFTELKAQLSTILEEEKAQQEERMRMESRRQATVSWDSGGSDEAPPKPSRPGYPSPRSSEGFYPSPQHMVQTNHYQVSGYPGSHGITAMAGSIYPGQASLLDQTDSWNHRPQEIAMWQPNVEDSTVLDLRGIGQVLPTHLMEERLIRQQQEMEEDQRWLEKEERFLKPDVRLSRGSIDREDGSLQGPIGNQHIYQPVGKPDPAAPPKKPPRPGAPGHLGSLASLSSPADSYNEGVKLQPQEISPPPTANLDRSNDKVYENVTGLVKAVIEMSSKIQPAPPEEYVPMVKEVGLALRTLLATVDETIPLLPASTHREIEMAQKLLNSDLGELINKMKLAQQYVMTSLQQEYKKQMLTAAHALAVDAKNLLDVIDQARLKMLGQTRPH
Sequence of Fibroblast growth factor 2 (Homo sapiens) (P09038 whole entry, looked up): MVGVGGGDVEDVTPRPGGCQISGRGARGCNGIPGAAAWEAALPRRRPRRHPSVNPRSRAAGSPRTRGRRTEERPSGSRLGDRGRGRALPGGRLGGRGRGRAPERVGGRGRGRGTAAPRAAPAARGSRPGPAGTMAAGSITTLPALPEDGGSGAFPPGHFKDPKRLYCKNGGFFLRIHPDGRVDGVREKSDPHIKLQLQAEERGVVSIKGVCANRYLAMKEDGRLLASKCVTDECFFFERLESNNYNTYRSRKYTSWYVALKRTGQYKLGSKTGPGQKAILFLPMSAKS
Sequence of Follistatin (Homo sapiens) (P19883 whole entry, looked up): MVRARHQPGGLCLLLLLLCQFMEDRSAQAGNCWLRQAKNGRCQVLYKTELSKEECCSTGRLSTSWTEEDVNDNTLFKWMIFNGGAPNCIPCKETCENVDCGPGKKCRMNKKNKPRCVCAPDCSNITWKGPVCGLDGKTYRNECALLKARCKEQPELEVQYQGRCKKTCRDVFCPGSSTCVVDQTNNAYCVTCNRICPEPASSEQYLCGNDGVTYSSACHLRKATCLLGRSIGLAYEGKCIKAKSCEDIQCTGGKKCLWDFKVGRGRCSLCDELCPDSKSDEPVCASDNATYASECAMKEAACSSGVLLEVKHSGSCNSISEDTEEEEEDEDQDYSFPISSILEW

Turning to `COc1cccc([C@@H]2[C@@H](C)CC[C@H]3C(=O)N4[C@H](c5cccc(OC)c5)[C@@H](C)CC[C@H]4C(=O)N23)c1`, the composite z-score with Albumin (Bos taurus) was 0.447; in [2] it was 0.0193; in assay [3], -0.0262; in assay [4], 0.35; in assay [5], 0.69; in [6], 1.06. Besides, the composite z-score is 0.656 in the assay with Sam68 (KHDRBS1); 0.811 in [7]; 0.0858 in [8]; 0.584 in assay [9]; 0.276 in assay [10]; -0.175 in [11]. Besides, the composite z-score in assay [12] stood at 0.817; in assay [13], 0.614; in assay [14], 0.428; in the assay with Lefty1, 0.418; in [16] it was 0.248. Also, the composite Z-score in [1] is -0.155 (inactive). Moreover, the z-score is 1.55 in [15] and -1.78 (inactive) in assay [17].
With `Cc1ccc(N2C(=O)c3ccccc3[C@@H](C(=O)NCc3ccccc3)[C@@H]2c2ccc(CO)cc2)nc1`, the composite z-score with Albumin (Bos taurus) is -1.29; in assay [2], -0.0328; in assay [3] it was -0.0272; in assay [4], 0.451; in assay [5], 3.91; in assay [6], -0.0641. Also, the composite z-score in the assay with Sam68 (KHDRBS1) was -0.931; in assay [7] it was 0.465; in assay [8] it was -1.28; in assay [9], -0.841; in [10], -1.26; in [11] it was -0.289. Besides, the composite z-score is -1.15 in assay [12]; 1.33 in assay [13]; 0.0049 in assay [14]; -0.114 in the assay with Lefty1; -1.19 in [16]. Besides, in assay [1], the composite Z-score is -0.816 (inactive). Further, the figures for the z-score in assay [15] and in [17] were 1.35 and -0.635 (inactive), respectively.
On to `Cc1ccc(S[C@]2(C(=O)NC(C)C)CC(=O)N(Cc3cc(C(F)(F)F)cc(C(F)(F)F)c3)[C@@H]2c2ccc(CO)cc2I)cc1`, for which the composite z-score in the assay with Albumin (Bos taurus) is -1.25; in [2] it was -0.313; in assay [3], -0.14; in [4], 0.788; in assay [5] it was 1.31; in [6], 0.917. For the same compound, the composite z-score in the assay with Sam68 (KHDRBS1) is -0.733; in assay [7], -1.21; in assay [8], -0.442; in assay [9] it was 2.87; in assay [10] it was -0.335; in assay [11], 0.481. The composite z-score is -0.306 in assay [12]; 0.623 in assay [13]; 0.384 in assay [14]; -0.919 with Lefty1; 0.445 in [16]. Also, the composite Z-score in assay [1] was 0.0296 (inactive). The z-score in assay [15] is 0.598; in [17], 0.819 (inactive).
On to `CC(C)C[C@@H]1NC(=O)[C@H](CC(C)C)NC(=O)[C@@]23C(=O)N[C@@H](Cc4ccccc4)C2[C@H](C)[C@@]2(C)O[C@H]2C3/C=C/CC/C=C/CNC1=O` (stereo not given in full), for which the composite z-score in the assay with Albumin (Bos taurus) is 0.734; in assay [2], -0.0657; in assay [3] it was -0.118; in assay [4], 0.578; in assay [5], 0.268; in [6], -0.219. For the same compound, the composite z-score is 1.05 in the assay on Sam68 (KHDRBS1); 0.702 in [7]; 1.02 in assay [8]; 0.239 in [9]; 0.329 in assay [10]; 0.427 in [11]. Also, the composite z-score in [12] was 0.722; in [13], 0.758; in assay [14], 0.319; in the assay with Lefty1, 1.01; in [16] it was 0.265. In [1], the composite Z-score is -0.392 (inactive). Moreover, the z-score in [15] was 0.234; in [17], 0.244 (inactive).
As to `CO[C@H]1COC(=O)CC=C[C@H](C)[C@@H](OC)COC(=O)[C@H](Cc2ccccc2)NC(=O)CC=C[C@@H]1C`, the composite z-score is -2.12 in the assay with Albumin (Bos taurus); -0.132 in [2]; -0.0743 in [3]; -0.961 in assay [4]; -0.566 in [5]; -0.287 in assay [6]. Besides, the composite z-score is -0.777 with Sam68 (KHDRBS1); 1.46 in assay [7]; -2.53 in assay [8]; -1.1 in assay [9]; -2.59 in [10]; 0.264 in [11]. The composite z-score in assay [12] was -1.23; in [13] it was 1.42; in assay [14] it was 1.34; in the assay on Lefty1 it was 1.59; in assay [16], -0.324. For the same compound, in [1], the composite Z-score was 0.699 (inactive). Further, the figures for the z-score in assay [15] and in assay [17] were 1.39 and -1.06 (inactive), respectively.
